High-throughput results deposited in PubChem BioAssay by National Center for Advancing Translational Sciences (NCATS).
Cycloheximide cs: affects cycloheximide protein synthesis inhibition readout, counter-screen | cell reporter, cycloheximide protein synthesis inhibition counterscreen | max response, % | 12% of 300,000 active; in the data active = max response mostly above about 13%, no sharp cut-off; inactive = mostly below about 14%; note: read at 38.3 µM for the half of the compounds with a filed dose
NS1 function inh: inhibitors of influenza NS1 protein function; Potency, µM (titrated, usually from 46.1 µM); AID 2326; 0.4% of 270,000 active; note: actives are rising curves; nearly all actives have a fitted effect of over 50% in size
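OD600 was taken as the measure of yeast growth restored by compound in an NS1-expressing S. cerevisiae strain. Cells had been washed out of glucose medium and diluted 1:100 into galactose -URA medium, pH 6.0.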
Shiga toxin inh: blocks Shiga toxin action in Vero cells | Vero cells, Shiga toxin protein synthesis inhibition reporter | inhibition, % at 38.7 µM | 9.2% of 290,000 active | AID 2315; in the data active = inhibition mostly above about 28%, no sharp cut-off; inactive = mostly below about 43%
Pf growth 96h: P. falciparum growth inhibition at 96 hour, primary screen for plastid delayed-death inhibitors; P. falciparum luciferase reporter growth, 96 h; AID 504834; Potency, µM (highest dose often 28.7 µM), most hits filed as inhibitors; 6.9% of 320,000 active; active = well fitted inhibition curve with a large enough effect; inconclusive = small, poorly fitted or top-dose-only effect, or another doubt; inactive = no such curve, though single readings can be large or run the other way
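Delayed-death screen, second-generation endpoint: infected erythrocytes, 2% hematocrit, 0.05% parasitemia final; 96 hours at 37 C, 5% CO2; luciferase detection reagent; luminescence decrease equals reduced growth.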
Pf growth 48h: P. falciparum growth inhibition at 48 hours (one generation) | P. falciparum luciferase growth in erythrocytes, 48 h | Potency, µM (top dose mostly 28.7 µM), usual class: inhibitors | 5.9% of 310,000 active; active = well fitted inhibition curve with a large enough effect; inconclusive = small, poorly fitted or top-dose-only effect, or another doubt; inactive = no such curve, though single readings can be large or run the other way
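Read-out is firefly luciferase luminescence from an integrated reporter in P. falciparum, so falling signal marks reduced parasite growth. Infected erythrocytes were at 2% hematocrit and 0.1% parasitemia (final) in Albumax-supplemented RPMI 1640.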
SARS PLpro yeast: SARS-CoV PLP inhibition in yeast | AID 485353 | S. cerevisiae expressing SARS-CoV PLpro, growth rescue | Potency, µM (highest dose often 32.9 µM), hits mostly activators | 0.19% of 330,000 active; note: nearly all actives have a fitted effect of over 55% in size
Hits are given with their value; 0 = inactive; ? = inconclusive; - = not tested or not shown; [ ] = remark or other dose. Compounds with a hit are over-represented: about 21% of the library has one in this group of screens. Unless noted, calls come from the whole dose curve.

SMILES	Cycloheximide cs	NS1 function inh	Shiga toxin inh	Pf growth 96h	Pf growth 48h	SARS PLpro yeast
COc1cc(/C=N/Nc2nc(N3CCCC3)nc(N3CCCC3)n2)ccc1OCc1ccccc1F	0	0	0	?	?	0
Cc1cc(C(=O)Cn2nc(C(=O)O)c3ccccc3c2=O)c(C)n1CCc1ccc(F)cc1	20.1	0	0	0	0	0
COc1ccc(/C=C(/NC(=O)c2ccccc2)C(=O)N2CCCC2)cc1	0	0	0	0	0	0
COc1ccc(OC)c(-c2csc(NC(=O)Cc3ccccc3)n2)c1	0	0	0	?	?	0
CCCNC(=O)c1ccc2c(c1)ncn2-c1ccccc1OC	12	0	0	0	?	0
Cc1cc(C(=O)CN2C(=O)NC(CC(C)C)C2=O)c(C)n1-c1ccccc1F (stereo not drawn)	47.2	-	158.7	0	0	0
Cc1cc(/C=C/C(=O)O)c(C)n1-c1ccc(Cl)cc1	0	0	0	0[1.15 µM]	0[1.15 µM]	0
O=C(NC1CCN(S(=O)(=O)c2ccc(F)cc2)CC1)c1cccnc1	0	0	0	0	0	0
CCc1ccc(S(=O)(=O)NCCc2cn3ccc(C)cc3n2)s1	0	-	0	0	0	0
Cc1sc2nc3ccc(N4CCCCC4)nn3c(=O)c2c1C	30	0	68	?	?	0
Cc1cc(OCCCC(=O)NCCc2nnc3ccccn23)ccc1Cl	-	-	-	-	-	0
Cc1cc2ncc(C(=O)Nc3ccsc3C(=O)O)c(C)n2n1	18	-	0	0	0	0
CC(C)(C)n1nnnc1SCC(=O)Nc1nn(-c2ccccc2)nc1C(N)=O	0	-	0	?	0	0
COc1ccccc1N1CCN(C(=O)c2nn(-c3ccccc3OC)c(=O)c3ccccc23)CC1	0	0	0	?	9.3µM	0
Cc1ccccc1NC(=O)Cc1nc(COC(=O)CCNS(=O)(=O)c2ccccc2)cs1	-	-	-	?	10µM	0
O=C(O)c1ccc(/C=C2\SC(=S)N(NC(=O)c3ccccc3[N+](=O)[O-])C2=O)cc1	0	0	0	?	0	0
COCCn1nnnc1C(c1cc2cc(C)ccc2[nH]c1=O)N1CCCCCC1 (stereo not drawn)	0	0	0	0	0	0
O=C(CNC(=O)c1ccccc1Br)N/N=C/c1cccnc1	0	0	0	0	0	0
CC(C)c1ccc(OCCCCCN2CCOCC2)cc1	53.9	0	116.4	0	0[0.00184 µM]	0
COc1ccc(N=C2SCC(c3ccccc3)=NN2C)cc1	29	0	0	0	2.6µM	0
CCOC(=O)c1ccccc1NC(=O)COC(=O)CCC(=O)c1ccccc1	0	0	0	0	0	0
CCOc1ccc(N(C(=O)c2ccc(S(=O)(=O)N3CCCC3)cc2)C2C=CS(=O)(=O)C2)cc1 (stereo not drawn)	0	0	0	?	?	0
O=C(O)c1ccc2c(=O)n3c(nc2c1)/C(=C/c1ccccc1OC(F)F)CC3	0	0	0	0	0	0
CCc1nnc(NC(=O)c2ccc(OC)cc2)s1	28	-	93	0	0	0
O=C(CSc1ccccc1)Nc1nnc(C2CC2)s1	0	0	0	0	0	0
SMILES	Cycloheximide cs	NS1 function inh	Shiga toxin inh	Pf growth 96h	Pf growth 48h	SARS PLpro yeast
Cn1cccc1CC(=O)NNC(=S)NC(=O)c1ccccc1Br	0	-	0	?	?	0
CCSc1nnc(NC(=O)c2cc(C)nc3ccccc23)s1	0	0	0	0	0	0
O=C(CSc1ccc2ccccc2n1)N/N=C/c1ccccc1O	32	0	60	0	?	0
Cc1cc(C)c(C(=O)COC(=O)C2CCN(c3ccc(C(F)(F)F)cn3)CC2)c(C)c1	-	-	-	?	?	0
O=C(ONC1=NCCCCC1)c1c(F)cccc1F	18	0	0	0	13µM	0
CN(C)S(=O)(=O)c1ccc(N2CCCC2)c(C(=O)N2CCN(S(=O)(=O)c3cccc(F)c3)CC2)c1	-	-	-	0	10µM	0
O=C(N/N=C\c1cccc(O)c1)c1ccncc1	-	0	-	-	-	-
COc1ccc(C)cc1NC(=O)Nc1ccc(C(=O)N2CCCC2)cc1	14.2	0	48.3	0	0	0
O=c1nc2sc3ccccc3n2c(=O)n1-c1ccc(Cl)cc1	29	0	0	0	?	0
c1ccc2c(c1)ncn2CCN1CCCCC1	0	0[9.22 µM]	0	?	0	0
CCOC(=O)c1cc2c(ccn2C)n1CC(=O)N1CCCC(C)C1 (stereo not drawn)	0	0	0	?	0	0
CC(C)n1nnnc1SCC(=O)NC1CCCC1	0	0	0	5.2µM	0	0
CCOc1cc(C2C(C#N)=C(N)SC(N)=C2C#N)ccc1OCCN1CCOCC1	0	0	0	-	9.28µM	0
CCc1c(C(=O)NNC(=S)NC2CCCCC2)csc1C	0	0	0	0	0	0
O=S(=O)(c1cccs1)N1CCN(c2ccnc3cc(Cl)ccc23)CC1	0	0	0	6.57µM	9.28µM	0
CCN(CC(=O)Nc1ccc2c(c1)OCCO2)C(=O)CCc1ccccc1Cl	-	-	-	?	?	0
O=C(CN1CCN(S(=O)(=O)c2ccc(Br)cc2)CC1)N/N=C/c1ccc(Br)s1	0	-	0	?	0	0
CCNc1nc(NC(C)(C)C)nc(Oc2ccc(=O)n(-c3ccccc3)n2)n1	0	-	0	0	0[5.75 µM]	0
O=C(Nc1ccc(C(F)(F)F)cc1)C1CCCCN1S(=O)(=O)c1ccccc1 (stereo not drawn)	-	-	-	?	?	0
CC(C)CNC(=O)c1c(N)n(/N=C/c2ccccn2)c2nc3ccccc3nc12	0	0	0	0	?	0
COc1ccc(CNC(=O)Nc2cccc(Cl)c2)cc1	42.8	0	46.3	10.4µM	0	0
Cc1nnc(NC(=O)CSc2ccc3nnc(-c4cccnc4)n3n2)s1	0	-	0	?	0	0
Cc1ccc2nc(-c3ccc(NC(=O)c4ccco4)cc3)[nH]c2c1	38.6	0	75.2	-	?	0
O=[N+]([O-])c1cccc(S(=O)(=O)Nc2cccc(-c3ccc(N4CCOCC4)nn3)c2)c1	-	-	-	?	?	0
Cc1ccc(NC(=S)NNC(=O)c2nn(C)cc2Cl)cc1	19	0	0	0	0	0
CNC(=S)N(Cc1cc2cc(C)ccc2n2nnnc12)CC(C)(C)CN(C)C	0	0	0	5.9µM	?	0
Cc1ccc2nc(N(CCCN(C)C)C(=O)c3cc(-c4cccs4)nc4ccccc34)sc2c1	0	0	0	13µM	0	0
Cc1cc(N/N=C/c2ccc(O)c(C)c2O)nc(-c2ccccc2O)n1	25	0	0	?	5.9µM	0
Cc1ccc(NC(=O)C2OCCc3ccccc32)cc1C (stereo not drawn)	37	0	100	0	0	0
